Test results reported in PubChem BioAssay (EPA / NIEHS).
Inconclusive results are not listed. Active and inactive are the calls of the source. How the source made its calls, unless noted: active means hit-call score of the fitted dose curve at least 0.9, where 1 is the maximum; inactive means score below 0.9.

Test system: not listed separately
Test: ATG_Oct_MLP_CIS: Attagene CIS-FACTORIAL HepG2 Assay for human Octamer-Binding Transcription Factor (Oct) (AID 2282993)
Conditions: HepG2 Attagene cis-factorial Oct reporter, mRNA; actives raise or lower the signal
Procedure, shortened: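 Read-out: reporter mRNA via RT-PCR plus capillary electrophoresis of 6-FAM-labelled fragments. Transiently transfected HepG2, 24 h exposure, endogenous TF activity on cis elements. Gain or loss of signal fitted relative to DMSO.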

Question: With `CCCOCCC` as the molecule, how does the outcome read?
Answer: inactive

Question: For `CN(C)CCC(c1ccc(Cl)cc1)c1ccccn1` (configuration not stated), which outcome is on record?
Answer: inactive

Question: Which outcome does the source give for `CN(C)CCCN1c2ccccc2CCc2ccc(Cl)cc21` here?
Answer: inactive

Question: For `CC/C=C\CC1=C(C)CCC1=O`, which outcome is on record?
Answer: inactive

Question: Which outcome does the source give for `C[C@H]1C[C@H]2[C@@H]3CCC4=CC(=O)C=C[C@]4(C)[C@@]3(F)[C@@H](O)C[C@]2(C)[C@@]1(O)C(=O)CO` here?
Answer: inactive

Question: With `COC(OC)C(C)c1ccccc1` (configuration not stated) as the molecule, how does the outcome read?
Answer: inactive

Question: Which outcome does the source give for `F[B-](F)(F)F` here?
Answer: inactive

Question: For `COCCCN`, which outcome is on record?
Answer: inactive

Question: For `CC1=CCCC(C)(C)C12CCC(C)O2` (configuration not stated), which outcome is on record?
Answer: inactive

Question: With `CC(=O)c1nccs1` as the molecule, how does the outcome read?
Answer: inactive

Question: For `COc1ccccc1OCC(O)CO` (configuration not stated), which outcome is on record?
Answer: inactive

Question: With `OCCN(CCO)c1cccc(Cl)c1` as the molecule, how does the outcome read?
Answer: inactive

Question: With `O=C(O)c1nc(Cl)c(Cl)c(Cl)c1Cl` as the molecule, how does the outcome read?
Answer: inactive

Question: For `CC=CC(=O)O`, which outcome is on record?
Answer: inactive

Biological target: Cellular tumor antigen p53 (Homo sapiens) (UniProt P04637)
Test: ATG_p53_CIS: Attagene CIS-FACTORIAL HepG2 Assay for human p53 Transcription Factor (AID 2282994)
Conditions: HepG2 p53 cis-element reporter, Attagene mRNA; actives raise or lower the signal
Procedure, shortened: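 HepG2, transient MRTU transfection (cis promoter elements, endogenous TFs); 24 h dosing; RNA isolation, RT-PCR, 6-FAM primer extension, HpaI digest, CE fluorescence; bidirectional fit vs DMSO.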

Sequence of Cellular tumor antigen p53 (Homo sapiens) (P04637 whole entry, looked up): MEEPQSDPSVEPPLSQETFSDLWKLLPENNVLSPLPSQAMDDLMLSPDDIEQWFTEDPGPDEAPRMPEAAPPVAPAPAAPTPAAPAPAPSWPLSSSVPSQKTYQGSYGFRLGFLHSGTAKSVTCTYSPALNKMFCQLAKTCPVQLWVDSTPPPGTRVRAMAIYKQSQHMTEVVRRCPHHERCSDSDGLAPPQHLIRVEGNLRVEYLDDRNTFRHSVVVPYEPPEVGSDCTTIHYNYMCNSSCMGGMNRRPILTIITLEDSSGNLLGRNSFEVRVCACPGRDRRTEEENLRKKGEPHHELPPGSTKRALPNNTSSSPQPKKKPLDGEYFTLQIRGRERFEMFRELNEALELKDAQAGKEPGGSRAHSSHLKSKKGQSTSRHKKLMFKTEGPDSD

Question: With `CC1(C)S[C@@H]2[C@H](NC(=O)[C@H](N)c3ccccc3)C(=O)N2[C@H]1C(=O)O` as the molecule, how does the outcome read?
Answer: inactive

Question: Which outcome does the source give for `Cc1cc(C)c(S(=O)(=O)O)cc1N=Nc1cc(S(=O)(=O)O)c2ccccc2c1O` here?
Answer: inactive

Question: For `CCCc1c(OCCCCc2nn[nH]n2)ccc(C(C)=O)c1O`, which outcome is on record?
Answer: inactive

Question: Which outcome does the source give for `Clc1ccccn1` here?
Answer: inactive

Question: For `c1cc(N(CC2CO2)CC2CO2)ccc1Cc1ccc(N(CC2CO2)CC2CO2)cc1` (configuration not stated), which AC50 is on record?
Answer: 20.8 µM (active)

Question: Which outcome does the source give for `CC1=NN(c2cc(Cl)c(S(=O)(=O)O)cc2Cl)C(=O)C1N=Nc1ccc(S(=O)(=O)O)cc1` (configuration not stated) here?
Answer: inactive

Question: With `O=C(O)Cc1c[nH]c2ccccc12` as the molecule, how does the outcome read?
Answer: inactive

Question: With `CCCCCCCCCCC1CO1` (configuration not stated) as the molecule, how does the outcome read?
Answer: inactive

Question: Which outcome does the source give for `NCc1ccccc1` here?
Answer: inactive

Question: For `CC(C)CC(=O)O`, which outcome is on record?
Answer: inactive

Question: For `C[Si](C)(C)O[Si](C)(C)O[Si](C)(C)C`, which outcome is on record?
Answer: inactive

Question: Which AC50 does the source give for `CC(C)n1c(/C=C/[C@@H](O)C[C@@H](O)CC(=O)O)c(-c2ccc(F)cc2)c2ccccc21` here?
Answer: 26 µM (active)

Question: For `CC1=C(CC=O)C(C)(C)CCC1`, which outcome is on record?
Answer: inactive

Question: With `Cc1ccccc1S(N)(=O)=O` as the molecule, how does the outcome read?
Answer: inactive

Question: Which outcome does the source give for `C=C(C)C(=O)OCC1CCCO1` (configuration not stated) here?
Answer: inactive

Question: With `OCCOCCOCCOCCOCCO` as the molecule, how does the outcome read?
Answer: inactive

Question: Which outcome does the source give for `CC(C)CC(=O)CC(C)CC(C)C` (configuration not stated) here?
Answer: inactive

Question: With `CCCOCCC` as the molecule, how does the outcome read?
Answer: inactive

Question: For `CN(C)CCC(c1ccc(Cl)cc1)c1ccccn1` (configuration not stated), which outcome is on record?
Answer: inactive

Question: With `CN(C)CCCN1c2ccccc2CCc2ccc(Cl)cc21` as the molecule, how does the AC50 read?
Answer: 4.07 µM (active)

Question: With `CC/C=C\CC1=C(C)CCC1=O` as the molecule, how does the outcome read?
Answer: inactive

Question: With `C[C@H]1C[C@H]2[C@@H]3CCC4=CC(=O)C=C[C@]4(C)[C@@]3(F)[C@@H](O)C[C@]2(C)[C@@]1(O)C(=O)CO` as the molecule, how does the AC50 read?
Answer: 39.4 µM (active)

Question: For `COC(OC)C(C)c1ccccc1` (configuration not stated), which outcome is on record?
Answer: inactive

Question: With `COCCCN` as the molecule, how does the outcome read?
Answer: inactive

Question: For `CC1=CCCC(C)(C)C12CCC(C)O2` (configuration not stated), which outcome is on record?
Answer: inactive

Question: Which outcome does the source give for `CC(=O)c1nccs1` here?
Answer: inactive

Question: Which outcome does the source give for `COc1ccccc1OCC(O)CO` (configuration not stated) here?
Answer: inactive

Question: Which outcome does the source give for `OCCN(CCO)c1cccc(Cl)c1` here?
Answer: inactive

Read-out: not listed separately
Test: BSK_3C_TissueFactor: BioMAP Diversity Plus: 3C Assay for Tissue Factor Biomarker Activity (AID 2282997)
Conditions: BioMAP 3C HUVEC, tissue factor biomarker readout; actives raise or lower the signal
Procedure, shortened: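 Human vascular primary cells (umbilical vein endothelium) received test chemical; Tissue Factor was determined by ELISA at 24 h, and both gain and loss of signal versus DMSO were fitted.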

Question: With `CCCCCCCCCCC1CO1` (configuration not stated) as the molecule, how does the AC50 read?
Answer: 30.8 µM (active)

Question: With `Cc1cccnc1` as the molecule, how does the outcome read?
Answer: inactive

Question: With `CC(C)CC(=O)CC(C)CC(C)C` (configuration not stated) as the molecule, how does the AC50 read?
Answer: 36 µM (active)

Question: Which outcome does the source give for `CN(C)CCC(c1ccc(Cl)cc1)c1ccccn1` (configuration not stated) here?
Answer: inactive

Read-out: not listed separately
Test: BSK_3C_uPAR: BioMAP Diversity Plus: 3C Assay for Urokinase-type plasminogen activator receptor (uPAR) Biomarker Activity (AID 2282998)
Conditions: BioMAP 3C HUVEC, uPAR biomarker ELISA; actives raise or lower the signal
Procedure, shortened: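 HUVEC primary cells; 24 h post-dose; uPAR by ELISA; gain or loss of signal fitted bidirectionally vs DMSO baseline.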

Question: Which AC50 does the source give for `CCCCCCCCCCC1CO1` (configuration not stated) here?
Answer: 33.7 µM (active)

Question: With `Cc1cccnc1` as the molecule, how does the outcome read?
Answer: inactive

Question: For `CC(C)CC(=O)CC(C)CC(C)C` (configuration not stated), which AC50 is on record?
Answer: 30.9 µM (active)

Question: With `CN(C)CCC(c1ccc(Cl)cc1)c1ccccn1` (configuration not stated) as the molecule, how does the outcome read?
Answer: inactive

Read-out: not listed separately
Test: BSK_4H_Eotaxin3: BioMAP Diversity Plus: 4H Assay for Eotaxin 3 Biomarker Activity (AID 2283000);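 on outcome: CCL26 protein level quantified by ELISA in parallel with SRB cytotoxicity check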
Conditions: primary human endothelial cells (HUVEC); actives raise or lower the signal
Procedure, shortened: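 Readout is Eotaxin-3 (CCL26) level by ELISA in primary human umbilical vein endothelial cells harvested 24 h after chemical exposure; activity fitted in both directions against DMSO control.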

Question: Which AC50 does the source give for `CCCCCCCCCCC1CO1` (configuration not stated) here?
Answer: 36.9 µM (active)

Question: With `Cc1cccnc1` as the molecule, how does the outcome read?
Answer: inactive

Question: Which AC50 does the source give for `CC(C)CC(=O)CC(C)CC(C)C` (configuration not stated) here?
Answer: 33.8 µM (active)

Question: With `CN(C)CCC(c1ccc(Cl)cc1)c1ccccn1` (configuration not stated) as the molecule, how does the outcome read?
Answer: inactive

Biological target: human Peroxisome Proliferator-activated Receptor alpha (PPARa), PPARA (gene 5465) (UniProt Q07869)
Test: ATG_PPARa_TRANS: Attagene TRANS-FACTORIAL HepG2 Assay for human Peroxisome Proliferator-activated Receptor alpha (PPARa) (AID 2283001; active means hit-call score of the fitted dose curve at least 0.9, where 1 is the maximum;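 on AC50: potency for gain of reporter signal over DMSO so agonist or activator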)
Conditions: not given
Procedure, shortened: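 Read-out is fluorescence of reporter cDNA fragments resolved by capillary electrophoresis after RT-PCR. Human HepG2 liver cells carried transfected PPARa-Gal4 chimera and GAL4-UAS reporter units, treated 24 h; activity scored as increase over DMSO.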

Sequence of human Peroxisome Proliferator-activated Receptor alpha (PPARa), PPARA (gene 5465) (Q07869 whole entry, looked up): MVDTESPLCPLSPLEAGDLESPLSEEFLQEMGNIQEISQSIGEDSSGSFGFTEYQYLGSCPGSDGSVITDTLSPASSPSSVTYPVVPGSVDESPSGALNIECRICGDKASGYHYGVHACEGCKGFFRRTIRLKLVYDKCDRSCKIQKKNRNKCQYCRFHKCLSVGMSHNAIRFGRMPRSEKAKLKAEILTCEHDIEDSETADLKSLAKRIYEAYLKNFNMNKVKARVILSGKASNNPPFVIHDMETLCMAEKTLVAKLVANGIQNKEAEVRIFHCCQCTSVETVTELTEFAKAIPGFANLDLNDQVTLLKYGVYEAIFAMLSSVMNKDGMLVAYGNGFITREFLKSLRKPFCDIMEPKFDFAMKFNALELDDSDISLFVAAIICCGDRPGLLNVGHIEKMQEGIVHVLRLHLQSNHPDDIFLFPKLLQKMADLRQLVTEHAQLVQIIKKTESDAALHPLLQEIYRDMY

Question: With `CC1(C)S[C@@H]2[C@H](NC(=O)[C@H](N)c3ccccc3)C(=O)N2[C@H]1C(=O)O` as the molecule, how does the outcome read?
Answer: inactive

Question: Which outcome does the source give for `CCC(C)(CCC(C)C)C(=O)O` (configuration not stated) here?
Answer: inactive

Question: For `Cc1cc(C)c(S(=O)(=O)O)cc1N=Nc1cc(S(=O)(=O)O)c2ccccc2c1O`, which outcome is on record?
Answer: inactive

Question: With `CCCc1c(OCCCCc2nn[nH]n2)ccc(C(C)=O)c1O` as the molecule, how does the AC50 read?
Answer: 27.7 µM (active)

Question: For `CCCCCCOC(=O)CCCCCCCC(=O)OCCCCCC`, which outcome is on record?
Answer: inactive

Question: For `O=C(O)Cc1c[nH]c2ccccc12`, which outcome is on record?
Answer: inactive

Question: For `CCCCCCCCCCC1CO1` (configuration not stated), which outcome is on record?
Answer: inactive

Question: Which outcome does the source give for `NCc1ccccc1` here?
Answer: inactive

Question: With `C[Si](C)(C)O[Si](C)(C)O[Si](C)(C)C` as the molecule, how does the outcome read?
Answer: inactive

Question: With `Cc1cc(O)cc(C)c1Cl` as the molecule, how does the outcome read?
Answer: inactive

Question: With `CC(C)n1c(/C=C/[C@@H](O)C[C@@H](O)CC(=O)O)c(-c2ccc(F)cc2)c2ccccc21` as the molecule, how does the outcome read?
Answer: inactive

Question: With `CC(O)(P(=O)(O)O)P(=O)(O)O` as the molecule, how does the outcome read?
Answer: inactive

Question: Which outcome does the source give for `C=C(C)C(=O)OCC1CCCO1` (configuration not stated) here?
Answer: inactive

Question: Which outcome does the source give for `OCCOCCOCCOCCOCCO` here?
Answer: inactive

Question: Which outcome does the source give for `C1=CCC=C1` here?
Answer: inactive

Question: For `CCCOCCC`, which outcome is on record?
Answer: inactive

Question: Which outcome does the source give for `CN(C)CCCN1c2ccccc2CCc2ccc(Cl)cc21` here?
Answer: inactive

Question: For `CC/C=C\CC1=C(C)CCC1=O`, which outcome is on record?
Answer: inactive

Question: Which outcome does the source give for `C[C@H]1C[C@H]2[C@@H]3CCC4=CC(=O)C=C[C@]4(C)[C@@]3(F)[C@@H](O)C[C@]2(C)[C@@]1(O)C(=O)CO` here?
Answer: inactive

Question: Which outcome does the source give for `COCCCN` here?
Answer: inactive

Question: For `COc1ccccc1OCC(O)CO` (configuration not stated), which outcome is on record?
Answer: inactive

Question: With `O=C(O)c1nc(Cl)c(Cl)c(Cl)c1Cl` as the molecule, how does the outcome read?
Answer: inactive

Biological target: human Peroxisome Proliferator-activated Receptor delta (PPARd), PPARD (gene 5467) (UniProt Q03181)
Test: ATG_PPARd_TRANS: Attagene TRANS-FACTORIAL HepG2 Assay for human Peroxisome Proliferator-activated Receptor delta (PPARd) (AID 2283002; active means hit-call score of the fitted dose curve at least 0.9, where 1 is the maximum)
Conditions: not given
Procedure, shortened: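 Transient HepG2 transfection (multiple GAL4-UAS RTUs, chimeric receptor-Gal4); 24 h dosing; total RNA → oligo(dT) RT → PCR → 6-FAM primer extension → HpaI cut → CE. Positive direction vs DMSO.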

Sequence of human Peroxisome Proliferator-activated Receptor delta (PPARd), PPARD (gene 5467) (Q03181 whole entry, looked up): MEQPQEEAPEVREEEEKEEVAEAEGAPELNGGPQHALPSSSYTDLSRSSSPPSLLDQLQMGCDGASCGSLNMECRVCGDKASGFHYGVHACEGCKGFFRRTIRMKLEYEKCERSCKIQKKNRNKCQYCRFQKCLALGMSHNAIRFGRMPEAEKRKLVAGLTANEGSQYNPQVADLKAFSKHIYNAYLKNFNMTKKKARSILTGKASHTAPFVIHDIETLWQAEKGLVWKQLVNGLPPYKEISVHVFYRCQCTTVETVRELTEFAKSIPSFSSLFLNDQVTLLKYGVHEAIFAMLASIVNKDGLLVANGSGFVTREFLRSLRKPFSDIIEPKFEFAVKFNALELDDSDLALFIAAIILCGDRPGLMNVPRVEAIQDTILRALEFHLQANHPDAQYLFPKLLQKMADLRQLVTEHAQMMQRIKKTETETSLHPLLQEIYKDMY

Question: Which outcome does the source give for `CCC(C)(CCC(C)C)C(=O)O` (configuration not stated) here?
Answer: inactive

Question: For `CCCc1c(OCCCCc2nn[nH]n2)ccc(C(C)=O)c1O`, which outcome is on record?
Answer: inactive

Question: For `c1cc(N(CC2CO2)CC2CO2)ccc1Cc1ccc(N(CC2CO2)CC2CO2)cc1` (configuration not stated), which outcome is on record?
Answer: inactive

Question: Which outcome does the source give for `CCCCCCOC(=O)CCCCCCCC(=O)OCCCCCC` here?
Answer: inactive

Question: With `CCCCCCCCCCC1CO1` (configuration not stated) as the molecule, how does the outcome read?
Answer: inactive

Question: Which outcome does the source give for `C[Si](C)(C)O[Si](C)(C)O[Si](C)(C)C` here?
Answer: inactive

Question: Which outcome does the source give for `Cc1cc(O)cc(C)c1Cl` here?
Answer: inactive

Question: Which outcome does the source give for `CC(C)n1c(/C=C/[C@@H](O)C[C@@H](O)CC(=O)O)c(-c2ccc(F)cc2)c2ccccc21` here?
Answer: inactive

Question: For `Cc1ccccc1S(N)(=O)=O`, which outcome is on record?
Answer: inactive

Question: Which outcome does the source give for `C=C(C)C(=O)OCC1CCCO1` (configuration not stated) here?
Answer: inactive

Question: Which outcome does the source give for `OCCOCCOCCOCCOCCO` here?
Answer: inactive

Question: For `C[C@H]1C[C@H]2[C@@H]3CCC4=CC(=O)C=C[C@]4(C)[C@@]3(F)[C@@H](O)C[C@]2(C)[C@@]1(O)C(=O)CO`, which outcome is on record?
Answer: inactive

Question: With `COC(OC)C(C)c1ccccc1` (configuration not stated) as the molecule, how does the outcome read?
Answer: inactive

Question: Which outcome does the source give for `COCCCN` here?
Answer: inactive

Question: With `COc1ccccc1OCC(O)CO` (configuration not stated) as the molecule, how does the outcome read?
Answer: inactive

Question: Which outcome does the source give for `O=C(O)c1nc(Cl)c(Cl)c(Cl)c1Cl` here?
Answer: inactive
